From the supplement of paper PMC10849652
Targets with a hit are over-represented here; the source holds about 8,800 in all. About 0.5% of all pairs of compound and target were hits. Values without a mark were called inactive.

How the values were obtained:
Experiment in all cases: log2 fold change, soluble protein after heating vs DMSO (PISA); higher = thermal stabilisation; K562 lysate, 10 uM; active = over 0.2 and 3.5 SD of the protein, either way, in both replicates (recomputed)
nilotinib = compound: Cc1cn(-c2cc(NC(=O)c3ccc(C)c(Nc4nccc(-c5cccnc5)n4)c3)cc(C(F)(F)F)c2)cn1 [nilotinib]
Method in brief: (§1)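 Following dounce homogenisation of K562 pellets in PBS pH 7.4 with 1 mM MgCl2, crude extract at 1 mg/mL protein was incubated for 30 min with 10 μM compound. Aliquots were then heated for 3 min over 48°C-58°C and pooled, NP-40 was added to 0.5% at 4°C, and soluble protein was recovered as the supernatant at 21,000xg for 90 min. Channel-sum-equalised TMTpro 16plex LC-MS/MS quantified this protein. Each value, from duplicates, is a log-two fold change in thermal stability relative to solvent controls.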

[1] = compound: Cc1nc(Nc2n[nH]c3c2CN(C(=O)N[C@H](CN(C)C)c2ccccc2)C3(C)C)c2sccc2n1
Method in brief: as §1

dasatinib = compound: Cc1nc(Nc2ncc(C(=O)Nc3c(C)cccc3Cl)s2)cc(N2CCN(CCO)CC2)n1 [dasatinib]
Method in brief: as §1

[2] = compound: Cc1ncc(-c2ccnc(Nc3ccc(S(C)(=O)=O)cc3)n2)n1C(C)C
Method in brief: as §1

[3] = compound: Cn1cc(-c2ccc3c(c2)CCN3C(=O)Cc2cccc(C(F)(F)F)c2)c2c(N)ncnc21
Method in brief: as §1

quisinostat = compound: Cn1cc(CNCC2CCN(c3ncc(C(=O)NO)cn3)CC2)c2ccccc21 [quisinostat]
Method in brief: as §1

tipifarnib = compound: Cn1cncc1[C@@](N)(c1ccc(Cl)cc1)c1ccc2c(c1)c(-c1cccc(Cl)c1)cc(=O)n2C [tipifarnib]
Method in brief: as §1

[4] = compound: NC(=O)Nc1cc(-c2cccc(F)c2)sc1C(=O)N[C@H]1CCCNC1
Method in brief: as §1

[5] = compound: NC(=O)c1cnc(N[C@@H]2CCCC[C@@H]2N)nc1Nc1cccc(-n2nccn2)c1
Method in brief: as §1

[6] = compound: NC1(c2ccc(-c3nc4ccn5c(=O)[nH]nc5c4cc3-c3ccccc3)cc2)CCC1
Method in brief: as §1

[7] = compound: NCC(=O)Nc1ccc(-n2nc(C(F)(F)F)cc2-c2ccc3c(ccc4ccccc43)c2)cc1
Method in brief: as §1

vorinostat = compound: O=C(CCCCCCC(=O)Nc1ccccc1)NO [vorinostat]
Method in brief: as §1

silmitasertib = compound: O=C(O)c1ccc2c(c1)nc(Nc1cccc(Cl)c1)c1ccncc12 [silmitasertib]
Method in brief: as §1

[8] = compound: O=C1NC(=O)C(c2cnc3ccccn23)=C1c1cn2c3c(cc(F)cc13)CN(C(=O)N1CCCCC1)CC2
Method in brief: as §1

entospletinib = compound: c1cn2cc(-c3ccc4cn[nH]c4c3)nc(Nc3ccc(N4CCOCC4)cc3)c2n1 [entospletinib]
Method in brief: as §1

UniProt Q9H2H9, sequence (Q9H2H9 whole entry, looked up): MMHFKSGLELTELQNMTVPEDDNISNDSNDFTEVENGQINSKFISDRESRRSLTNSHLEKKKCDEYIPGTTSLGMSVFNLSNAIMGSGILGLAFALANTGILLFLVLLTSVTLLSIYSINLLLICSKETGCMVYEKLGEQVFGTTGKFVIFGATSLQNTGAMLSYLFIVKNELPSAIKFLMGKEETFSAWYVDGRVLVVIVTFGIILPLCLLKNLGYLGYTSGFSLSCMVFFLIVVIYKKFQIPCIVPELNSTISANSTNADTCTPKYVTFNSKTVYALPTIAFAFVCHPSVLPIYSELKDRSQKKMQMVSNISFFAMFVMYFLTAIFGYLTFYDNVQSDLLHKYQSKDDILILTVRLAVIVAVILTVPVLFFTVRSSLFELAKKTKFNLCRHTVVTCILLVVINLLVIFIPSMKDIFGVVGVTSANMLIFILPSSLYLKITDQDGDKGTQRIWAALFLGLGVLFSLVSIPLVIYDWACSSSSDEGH
UniProt P62306, sequence (P62306 whole entry, looked up): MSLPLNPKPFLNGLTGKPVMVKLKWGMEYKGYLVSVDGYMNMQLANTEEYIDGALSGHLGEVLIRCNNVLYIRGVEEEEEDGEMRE
UniProt Q16629, sequence (Q16629 whole entry, looked up): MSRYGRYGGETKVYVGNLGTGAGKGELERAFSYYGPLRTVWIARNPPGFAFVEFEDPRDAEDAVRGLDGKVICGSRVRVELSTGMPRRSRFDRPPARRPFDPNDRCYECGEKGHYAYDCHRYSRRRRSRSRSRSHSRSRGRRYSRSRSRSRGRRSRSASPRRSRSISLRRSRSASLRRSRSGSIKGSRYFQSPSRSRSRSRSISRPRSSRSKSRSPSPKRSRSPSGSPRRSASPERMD
UniProt P08047, sequence (P08047 whole entry, looked up): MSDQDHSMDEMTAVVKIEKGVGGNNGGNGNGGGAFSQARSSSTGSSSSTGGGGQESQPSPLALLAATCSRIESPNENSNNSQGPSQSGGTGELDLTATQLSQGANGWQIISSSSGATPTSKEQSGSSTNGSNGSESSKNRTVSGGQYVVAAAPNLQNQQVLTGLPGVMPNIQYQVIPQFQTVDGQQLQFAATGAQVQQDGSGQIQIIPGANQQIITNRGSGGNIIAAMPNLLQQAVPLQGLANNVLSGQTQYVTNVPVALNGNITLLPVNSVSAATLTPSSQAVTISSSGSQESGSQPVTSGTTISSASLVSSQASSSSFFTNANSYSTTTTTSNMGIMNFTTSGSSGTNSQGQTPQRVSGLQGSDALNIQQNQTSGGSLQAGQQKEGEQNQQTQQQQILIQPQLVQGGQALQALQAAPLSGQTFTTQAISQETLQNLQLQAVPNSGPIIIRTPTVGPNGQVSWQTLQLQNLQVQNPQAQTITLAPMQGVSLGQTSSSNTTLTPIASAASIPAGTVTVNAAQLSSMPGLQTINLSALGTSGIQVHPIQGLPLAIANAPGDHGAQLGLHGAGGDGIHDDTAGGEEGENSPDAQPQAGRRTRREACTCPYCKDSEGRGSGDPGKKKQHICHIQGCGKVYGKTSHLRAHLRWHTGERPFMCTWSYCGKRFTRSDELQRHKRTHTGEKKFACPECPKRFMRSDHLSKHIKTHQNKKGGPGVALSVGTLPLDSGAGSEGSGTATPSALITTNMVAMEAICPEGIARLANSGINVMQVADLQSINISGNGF
UniProt Q99963, sequence (Q99963 whole entry, looked up): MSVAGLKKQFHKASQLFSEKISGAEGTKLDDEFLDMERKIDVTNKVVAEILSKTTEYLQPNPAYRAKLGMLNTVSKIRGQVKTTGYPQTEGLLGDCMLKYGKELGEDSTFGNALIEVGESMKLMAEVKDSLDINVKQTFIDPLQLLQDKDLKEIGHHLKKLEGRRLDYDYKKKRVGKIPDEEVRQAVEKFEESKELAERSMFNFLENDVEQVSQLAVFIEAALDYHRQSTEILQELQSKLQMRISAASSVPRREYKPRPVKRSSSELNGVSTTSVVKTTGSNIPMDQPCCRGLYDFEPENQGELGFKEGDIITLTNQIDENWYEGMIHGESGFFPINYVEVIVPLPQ
UniProt P51532, sequence (P51532 whole entry, looked up): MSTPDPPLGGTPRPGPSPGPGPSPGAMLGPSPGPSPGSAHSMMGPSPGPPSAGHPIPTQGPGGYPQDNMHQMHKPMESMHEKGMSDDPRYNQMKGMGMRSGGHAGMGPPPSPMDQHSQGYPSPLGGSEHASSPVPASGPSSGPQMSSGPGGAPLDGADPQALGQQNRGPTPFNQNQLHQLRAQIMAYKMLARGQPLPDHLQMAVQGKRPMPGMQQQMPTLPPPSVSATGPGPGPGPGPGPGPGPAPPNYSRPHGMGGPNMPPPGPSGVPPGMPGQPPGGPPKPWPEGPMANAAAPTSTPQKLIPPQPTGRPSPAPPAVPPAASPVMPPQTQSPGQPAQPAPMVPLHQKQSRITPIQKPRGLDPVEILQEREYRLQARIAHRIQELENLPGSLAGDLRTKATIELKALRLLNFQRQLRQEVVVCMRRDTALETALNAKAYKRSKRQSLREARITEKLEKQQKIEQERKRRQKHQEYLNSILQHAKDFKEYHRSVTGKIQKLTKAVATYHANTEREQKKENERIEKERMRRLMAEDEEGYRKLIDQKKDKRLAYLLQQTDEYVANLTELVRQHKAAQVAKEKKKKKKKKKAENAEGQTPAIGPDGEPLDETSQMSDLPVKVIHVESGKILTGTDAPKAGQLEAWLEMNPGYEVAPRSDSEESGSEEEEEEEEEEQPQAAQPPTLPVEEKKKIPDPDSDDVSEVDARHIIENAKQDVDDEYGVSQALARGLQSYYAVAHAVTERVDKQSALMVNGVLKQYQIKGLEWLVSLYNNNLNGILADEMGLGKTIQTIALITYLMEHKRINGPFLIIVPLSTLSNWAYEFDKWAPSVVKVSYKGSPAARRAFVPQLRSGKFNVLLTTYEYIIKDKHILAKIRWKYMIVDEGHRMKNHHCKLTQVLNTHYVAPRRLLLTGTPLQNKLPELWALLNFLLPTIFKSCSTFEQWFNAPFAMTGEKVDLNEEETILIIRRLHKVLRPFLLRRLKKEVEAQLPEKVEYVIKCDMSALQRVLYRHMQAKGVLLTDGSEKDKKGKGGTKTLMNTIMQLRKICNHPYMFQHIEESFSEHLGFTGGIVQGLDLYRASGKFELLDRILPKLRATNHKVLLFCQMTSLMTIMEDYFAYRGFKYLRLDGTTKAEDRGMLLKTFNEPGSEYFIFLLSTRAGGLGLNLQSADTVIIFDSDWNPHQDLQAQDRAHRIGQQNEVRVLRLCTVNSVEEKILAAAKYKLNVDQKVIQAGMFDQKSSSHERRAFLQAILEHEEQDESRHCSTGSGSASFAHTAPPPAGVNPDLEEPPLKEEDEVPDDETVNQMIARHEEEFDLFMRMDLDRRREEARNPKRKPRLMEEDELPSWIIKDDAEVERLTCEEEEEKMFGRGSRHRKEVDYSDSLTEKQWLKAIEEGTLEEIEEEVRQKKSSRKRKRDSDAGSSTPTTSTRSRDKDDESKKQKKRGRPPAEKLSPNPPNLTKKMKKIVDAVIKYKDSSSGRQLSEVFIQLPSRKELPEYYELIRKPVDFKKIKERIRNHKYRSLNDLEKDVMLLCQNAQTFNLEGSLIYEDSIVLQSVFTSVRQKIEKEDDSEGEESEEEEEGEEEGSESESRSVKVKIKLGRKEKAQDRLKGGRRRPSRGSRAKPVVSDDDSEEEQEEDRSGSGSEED
UniProt P05455, sequence (P05455 whole entry, looked up): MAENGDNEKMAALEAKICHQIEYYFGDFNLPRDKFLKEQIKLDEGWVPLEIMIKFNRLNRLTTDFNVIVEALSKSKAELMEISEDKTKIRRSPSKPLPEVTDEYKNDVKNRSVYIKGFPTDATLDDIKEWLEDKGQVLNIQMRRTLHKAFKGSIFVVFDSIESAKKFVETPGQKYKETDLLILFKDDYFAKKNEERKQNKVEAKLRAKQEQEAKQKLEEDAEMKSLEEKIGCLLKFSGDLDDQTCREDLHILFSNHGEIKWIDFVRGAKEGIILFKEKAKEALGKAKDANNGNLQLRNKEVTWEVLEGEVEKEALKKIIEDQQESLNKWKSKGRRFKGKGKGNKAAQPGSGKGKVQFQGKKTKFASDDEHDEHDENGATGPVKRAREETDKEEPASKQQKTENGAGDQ
UniProt P41440, sequence (P41440 whole entry, looked up): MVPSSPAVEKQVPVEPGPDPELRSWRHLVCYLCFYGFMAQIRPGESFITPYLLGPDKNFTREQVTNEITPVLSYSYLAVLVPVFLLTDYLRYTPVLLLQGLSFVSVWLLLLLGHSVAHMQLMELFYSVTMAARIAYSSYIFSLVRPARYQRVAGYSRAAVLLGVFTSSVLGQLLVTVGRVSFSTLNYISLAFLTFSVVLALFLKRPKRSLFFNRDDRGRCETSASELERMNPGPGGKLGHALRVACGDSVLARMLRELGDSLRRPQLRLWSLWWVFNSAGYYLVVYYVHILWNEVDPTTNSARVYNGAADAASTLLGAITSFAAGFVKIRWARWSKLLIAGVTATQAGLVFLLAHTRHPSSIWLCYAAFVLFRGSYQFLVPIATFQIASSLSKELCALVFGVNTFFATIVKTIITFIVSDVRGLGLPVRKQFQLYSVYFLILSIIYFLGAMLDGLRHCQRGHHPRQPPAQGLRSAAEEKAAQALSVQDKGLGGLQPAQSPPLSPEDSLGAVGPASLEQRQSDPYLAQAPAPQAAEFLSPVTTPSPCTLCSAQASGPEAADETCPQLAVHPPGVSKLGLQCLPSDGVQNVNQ
UniProt Q8N1S5, sequence (Q8N1S5 whole entry, looked up): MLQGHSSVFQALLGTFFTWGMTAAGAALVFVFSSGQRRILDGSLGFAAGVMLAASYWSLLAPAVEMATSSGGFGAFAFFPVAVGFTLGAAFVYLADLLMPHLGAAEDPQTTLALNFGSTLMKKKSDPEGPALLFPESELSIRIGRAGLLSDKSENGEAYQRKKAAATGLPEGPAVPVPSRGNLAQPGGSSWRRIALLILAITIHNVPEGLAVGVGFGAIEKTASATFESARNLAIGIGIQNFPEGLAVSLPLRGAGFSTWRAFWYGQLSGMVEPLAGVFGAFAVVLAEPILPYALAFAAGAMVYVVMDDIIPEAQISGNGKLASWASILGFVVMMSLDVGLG

Row | Target | log2 fold change (nilotinib) | log2 fold change [1] | log2 fold change (dasatinib) | log2 fold change [2] | log2 fold change [3] | log2 fold change (quisinostat) | log2 fold change (tipifarnib) | log2 fold change [4] | log2 fold change [5] | log2 fold change [6] | log2 fold change [7] | log2 fold change (vorinostat) | log2 fold change (silmitasertib) | log2 fold change [8] | log2 fold change (entospletinib)
1 | SND1 (UniProt Q7KZF4) | -0.008 | -0.011 | -0.028 | -0.024 | 0.038 | -0.033 | -0.003 | 0.05 | -0.007 | -0.017 | 0.001 | -0.414 (active) | 0.048 | 0.013 | 0.013
2 | SPR (UniProt P35270) | -0.063 | 0.01 | 0.201 | 0.012 | 0.075 | 0.077 | 0.035 | 0.01 | 0.02 | 0.009 | -0.037 | -0.199 | 0.308 | 0.219 | 0.003
3 | SLC39A11 (UniProt Q8N1S5) | 0.072 | -0.039 | -0.092 | -0.008 | -0.123 | 0.127 | 0.068 | 0.045 | 0.026 | 0.099 | -0.076 | 0.103 | -0.015 | 0.058 | -0.137
4 | SH3GL3 isoform 3 (UniProt Q99963) | -0.075 | -0.113 | -0.067 | 0.096 | -0.007 | -0.033 | 0.029 | 0.075 | 0.024 | -0.011 | 0.108 | -0.091 | 0.028 | 0.01 | 0.01
5 | SSB (UniProt P05455) | -0.013 | -0.014 | -0.008 | 0.006 | -0.018 | 0.099 | 0.022 | 0.001 | -0.013 | 0.012 | 0.027 | 0.081 | 0.01 | 0.032 | 0.005
6 | SRSF7 (UniProt Q16629) | -0.006 | -0.053 | 0.011 | -0.056 | -0.006 | 0.047 | 0.016 | -0.088 | 0.019 | 0.034 | 0.02 | 0.134 | -0.052 | -0.014 | -0.013
7 | SLC38A1 (UniProt Q9H2H9) | -0.001 | 0.007 | 0.001 | -0.002 | -0.041 | -0.123 | -0.032 | -0.015 | 0.001 | -0.024 | -0.015 | 0.099 | 0 | 0.008 | -0.015
8 | SUZ12 (UniProt Q15022) | 0.03 | -0.025 | 0.037 | -0.013 | -0.008 | -0.005 | 0.016 | -0.007 | -0.013 | -0.026 | -0.064 | -0.156 | 0.023 | 0.021 | 0.043
9 | SP1 (UniProt P08047) | -0.035 | -0.02 | -0.028 | 0.117 | -0.019 | 0.055 | -0.031 | -0.02 | 0.008 | 0.005 | 0.001 | -0.376 (active) | -0.045 | 0.081 | -0.006
10 | SNRPF (UniProt P62306) | -0.044 | 0.063 | 0.005 | 0.013 | -0.156 | -0.276 | -0.037 | 0 | -0.044 | 0.013 | -0.019 | -0.014 | -0.001 | -0.01 | -0.016
11 | SFR1 isoform 2 (UniProt Q86XK3) | -0.029 | 0.068 | 0.055 | 0.045 | -0.058 | -0.029 | 0.072 | -0.004 | 0.02 | -0.039 | 0.092 | -0.074 | 0.023 | -0.026 | -0.043
12 | SPNS1 (UniProt Q9H2V7) | 0.04 | -0.025 | 0 | -0.017 | 0.028 | -0.039 | 0.069 | -0.032 | 0.013 | -0.005 | 0.086 | -0.022 | 0.033 | -0.025 | -0.045
13 | SNCA (UniProt P37840) | 0.148 | 0.075 | 0.128 | -0.032 | 0.019 | -0.031 | 0.159 | -0.112 | -0.049 | 0 | 0.069 | 0.161 | -0.235 | -0.023 | -0.126
14 | STAT2 (UniProt P52630) | -0.017 | 0.006 | -0.024 | -0.086 | 0.025 | -0.117 | -0.024 | 0.054 | 0.016 | -0.016 | -0.018 | -0.254 (active) | 0.063 | -0.017 | 0.011
15 | STOML2 (UniProt Q9UJZ1) | -0.017 | -0.01 | 0.004 | 0.017 | -0.001 | 0.035 | 0.005 | 0.018 | 0.002 | -0.003 | 0.03 | 0.129 | -0.021 | 0.028 | 0.011
16 | SLC19A1 (UniProt P41440) | -0.026 | 0.014 | 0.019 | -0.032 | -0.017 | -0.077 | -0.01 | -0.015 | -0.027 | -0.004 | 0.003 | 0.01 | -0.024 | -0.054 | -0.002
17 | STK11IP (UniProt Q8N1F8) | 0.065 | 0.001 | -0.053 | -0.045 | -0.016 | -0.029 | -0.033 | -0.012 | -0.014 | 0.037 | -0.017 | -0.254 (active) | 0.025 | 0.008 | 0.024
18 | SMARCA4 isoform 4 (UniProt P51532) | -0.244 | -0.219 | -0.037 | 0.037 | 0.035 | -0.081 | 0.239 | 0.16 | -0.042 | 0.05 | – | 0.166 | -0.198 | 0.119 | -0.083
